# According to PubChem BioAssay AID738 (SRMLSC, 2007):
# The whole screen tested about 98,000 compounds, of which about 4,900 (5%) were called active. Cut-off read from the data, not from the text of the source: active = inhibition above about 30%; inactive = the rest. The full list was thinned out, with actives kept by preference.
# Experiment: growth inhibition of yeast control strain, primary screen, counter-screen for post-Golgi transport modulator project (AID 738)
# Settings: efflux-deficient yeast background strain, growth absorbance A615, 16 h; at 10 µM; active compounds read high
row,Structure (SMILES),inhibition
1,CC[N+](CC)(CC)CCCCCCCCCC[N+](CC)(CC)CC,-4.82% (inactive)
2,CCC(=NCCCO)c1c(O)n(-c2ccc(OC)cc2)c(=O)[nH]c1=O,3.64% (inactive)
3,CC(=O)c1c(O)n(C2CCCCCC2)c(=O)[nH]c1=O,19.8% (inactive)
4,Cc1ccc(N(C)C(=O)Oc2cccc3ccc(C)nc23)cc1,5.47% (inactive)
5,Cn1c(O)c(C=NCCCC(=O)O)c(=O)n(C)c1=O,2.29% (inactive)
6,CCOC(=O)C1SC2(C(F)(F)C(F)F)CC1(O)c1c(c(OC)c3occc3c1OC)O2 (stereo not given),33.6% (active)
7,CCCCCCN=C(CC)c1c(O)n(CCCC)c(=O)[nH]c1=O,36.3% (active)
8,COc1ccc(CCn2c(O)c(C=NCCCn3ccnc3)c(=O)[nH]c2=O)cc1OC,2.05% (inactive)
9,CN1CCC(N(C)Cc2cccnc2)CC1,7.07% (inactive)
10,Cc1nc2ccccn2c1P(=S)(N1CCCCC1)N1CCCCC1,49.1% (active)
11,COc1cc(Cn2c(N)c(C(=O)NCc3ccco3)c3nc4ccccc4nc32)cc(OC)c1OC,7.01% (inactive)
12,CCCCn1c(O)c(C(CC)=NCc2ccco2)c(=O)[nH]c1=O,16.6% (inactive)
13,CCOc1ccc(CN(CCCl)CCCl)cc1C(=O)OC,22.7% (inactive)
14,COc1ccc(C(=O)C2CN(C)CC2C(=O)c2ccc(OC)cc2)cc1 (stereo not given),20.5% (inactive)
15,Cc1ccc(Cn2c(C)c3cnn(CC(=O)N4CCC5(CC4)OCCO5)c(=O)c3c2C)cc1,-1.49% (inactive)
16,COc1ccccc1-n1c(O)c(C=NC2CC2)c(=O)[nH]c1=O,6.8% (inactive)
17,CC(=O)Nc1ccccc1C(=O)OCC(=O)c1cccc2ccccc12,0.9% (inactive)
18,CC(C)(C)c1ccc(CN2C(=O)CN=C(c3ccccc3)c3ccccc32)cc1,33.8% (active)
19,O=C(CN1CCCCC1)Nc1ccc(Br)cc1C(=O)c1ccccc1Cl,29.2% (inactive)
20,CCC(=NCc1ccco1)c1c(O)n(Cc2ccccc2)c(=O)[nH]c1=O,15.9% (inactive)
21,O=C(c1cc2nc(-c3ccccc3)cc(-c3ccccc3)n2n1)N1CCC2(CC1)OCCO2,29.5% (inactive)
22,CCC(=NCCc1ccccc1)c1c(O)n(C2CCCCC2)c(=O)[nH]c1=O,70.8% (active)
23,N#Cc1ccc(Cn2cc(C(=O)c3ccco3)c3ccccc32)cc1,38.7% (active)
24,CCOP(=S)(OCC)SCOC(=O)NCC(=O)OC,4.53% (inactive)
25,CC(=O)c1ccc(OC(NC(=O)Cc2ccccc2)C(Cl)(Cl)Cl)cc1 (stereo not given),4.53% (inactive)
26,OC(CNC1CCCCC1)c1ccccc1 (stereo not given),5.79% (inactive)
27,O=c1c2ccccc2nc(-c2ccc(Cl)cc2Cl)n1-c1ccncc1,9.41% (inactive)
28,O=[N+]([O-])c1ccc(C2C3C(c4ccccc4)=NC4(CCCCC4)N32)cc1 (stereo not given),18% (inactive)
29,CCNc1nc2[nH]c(=O)c3c(c2s1)OC(N)=C(C#N)C3c1cccs1 (stereo not given),5.65% (inactive)
30,COc1ccc(C(=O)CC2C(=O)N(C)C(=O)N(C)C2=O)cc1,6.25% (inactive)
